Compound activity: PubChem, National Center for Advancing Translational Sciences (NCATS)
TGFb SMAD3 inh: blocks TGF-b signaling; AID 588855; actives 1.2% (n = 410,000); HepG2 CAGA-GFP TGF-b/SMAD3 reporter, GFP fluorescence, 18 h; TGF-beta stimulated, 500 pg/mL final; Potency, µM (highest dose often 46.1 µM), for inactives: at the top dose activity, negative = inhibition, most hits filed as inhibitors; also: potency is read from the fitted curve at half-maximal effect; % is scaled to controls: 0 for no effect and ±100 for the full control effect; nearly all actives have a fitted effect of over 65% in size
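HEPG2 CAGA-GFP, 1000 cells/well; 2 h settle, 37 C; cpd via pin tool; TGF-b 500 pg/mL final; 18 h, 37 C; GFP imaging ex488/em500-530; %Activity normalised to -TGF-b and +DMSO controls; CRC fit, curve class.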
TDP1 cell CPT: growth inhibition of DT40 Tdp1-/-;hTDP1 cells with camptothecin (screen for TDP1 inhibitors); chicken DT40 Tdp1-/-;hTDP1 cells + 20 nM CPT, ATP luminescence, 48 h; Potency, µM (titrated, usually from 46.2 µM), inactives show at the highest dose activity change, negative = growth inhibition, most hits filed as inhibitors; actives 12% (n = 420,000); AID 686979; also: potency is read from the fitted curve at half-maximal effect; % is scaled to controls: 0 for no effect and ±100 for the full control effect; nearly all actives have a fitted effect of over 55% in size
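Cell growth measured by CellTiter-Glo luminescence after a minimum 48 h, 37 C compound exposure with 20 nM CPT in Tdp1-knockout DT40 cells stably expressing hTDP1, seeded 400/well; qHTS titration format.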
TDP1 cell noCPT: qHTS for Inhibitors of human tyrosyl-DNA phosphodiesterase 1 (TDP1): qHTS in cells in absence of CPT; AID 686978, 2013; DT40 Tdp1-/- hTDP1 cells, no CPT, ATP luminescence, 48 h; actives 15% (n = 420,000); Potency, µM (doses to about 46.2 µM), inactives show at the top dose activity change, negative = growth inhibition, hits mostly inhibitors; also: potency is read from the fitted curve at half-maximal effect; % is scaled to controls: 0 for no effect and ±100 for the full control effect; nearly all actives have a fitted effect of over 55% in size
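Seeded 400 DT40-hTDP1 cells/well (vehicle DMSO, no 20 nM CPT); pinned compounds; ≥48 hr at 37 °C; CellTiter-Glo luminescence as viability measure.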
IL1B secr inh: inflammasome signaling inhibition, IL-1 beta readout; THP-1 LPS/ATP IL-1B secretion, AlphaLISA, 16 h; stronger effect = lower value; activity change, % at 57.5 µM; actives 4.7% (n = 360,000); AID 743279; in the data active = activity change below about -50%; inconclusive = mostly about -30% to -49%; also: % is scaled to controls: 0 for no effect and ±100 for the full control effect
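Secreted IL-1B measured by AlphaLISA bead assay after 16 h compound exposure of THP-1 cells; compounds (final up to 57.5 uM) added 1 h before LPS (250 ng/mL) and ATP (1.25 mM) stimulation; lower signal means less secretion.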
ASM inhibitor: human S-ASM enzyme inhibition | P17405 | placental ASM, HMU-PC fluorogenic substrate, 60 min | Potency, µM (titrated, usually from 57.5 µM), inactives show at the top dose activity change, negative = inhibition, actives largely listed as inhibitors | actives 0.006% (n = 340,000) | AID 504937; also: potency is read from the fitted curve at half-maximal effect
Target sequence (P17405 47-631 limits assumed): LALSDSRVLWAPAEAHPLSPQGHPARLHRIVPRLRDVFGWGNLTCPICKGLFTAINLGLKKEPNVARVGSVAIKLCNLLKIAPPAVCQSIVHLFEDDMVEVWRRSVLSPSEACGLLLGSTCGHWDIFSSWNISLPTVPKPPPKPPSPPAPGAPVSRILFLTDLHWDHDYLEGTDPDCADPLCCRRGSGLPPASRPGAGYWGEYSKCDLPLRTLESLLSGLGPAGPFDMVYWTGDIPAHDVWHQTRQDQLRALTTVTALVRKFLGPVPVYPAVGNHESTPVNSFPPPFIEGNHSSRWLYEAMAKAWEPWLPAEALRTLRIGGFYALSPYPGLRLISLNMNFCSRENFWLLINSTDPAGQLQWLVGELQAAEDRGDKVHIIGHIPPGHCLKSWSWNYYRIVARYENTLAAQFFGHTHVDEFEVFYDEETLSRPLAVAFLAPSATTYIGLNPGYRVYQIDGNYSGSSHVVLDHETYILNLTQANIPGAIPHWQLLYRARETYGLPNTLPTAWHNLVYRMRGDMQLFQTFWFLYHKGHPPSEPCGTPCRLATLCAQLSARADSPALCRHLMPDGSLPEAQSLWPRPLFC
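Fluorescence read-out (Ex 386 nm, Em 447 nm) after stopping the reaction at pH 10. Enzyme: ASM from human placenta; substrate HMU-PC0, 9 uM final; 60 min, 37 °C. Compound preincubation 10 min, ambient temperature.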
HepG2 viability: kills HepG2 cells in TGF-b inhibitor counter-screen; HepG2 CAGA-GFP viability, ATP luminescence, 18 h; Potency, µM (doses to about 46.1 µM), for the others: at the top dose activity change, negative = cytotoxicity, most hits filed as cytotoxic; actives 0.76% (n = 410,000); AID 588856; also: potency is read from the fitted curve at half-maximal effect
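HepG2 CAGA-GFP cells (1000/well, DMEM with 1% FBS) received compound, then TGF-beta at 500 pg/mL final, and were incubated 18 hours at 37 degrees C. Viability was read by CellTiter-Glo luminescence. Media-only wells were set as complete cell-killing and DMSO as no toxicity.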
* marks the source's active call; other numbers are inactive results; ? = inconclusive; . = not tested or not shown. Hits are enriched below; roughly 19% of the tested compounds scored in any of these assays. Unless noted, calls follow the shape of the dose curve; as a rule, active = well fitted curve in the direction sought with a large enough effect; inconclusive = small, poorly fitted or top-dose-only effect, or another doubt; inactive = no such curve, though single readings can be large; an effect the other way counts as inactive or inconclusive.

SMILES	TGFb SMAD3 inh	TDP1 cell CPT	TDP1 cell noCPT	IL1B secr inh	ASM inhibitor	HepG2 viability
O=C(Nc1ccc(S(=O)(=O)N2CCCCCC2)cc1)c1cc(=O)c2ccccc2o1	?	?	?	.	.	2%
C=C1N(C)c2cc([N+](=O)[O-])c(N)cc2C1(C)C	-32%	5%	-29%	-53*	-5%	-4%
COc1ccc(S(=O)(=O)NCC(c2ccco2)N2CCN(c3ccc(F)cc3)CC2)cc1C (stereo not drawn)	?	16µM*	23µM*	.	.	1%
Cc1noc(-c2ccc(-c3noc(-c4ccccc4)n3)cc2)n1	?	-14%	1%	.	.	2%
OC(CN1CCN(c2ccccc2)CC1)Cn1c2ccccc2c2ccccc21 (stereo not drawn)	-21%	18µM*	13µM*	-6	-7%	-38%
COc1ccc(-c2cc(NC(C)=O)c3ncc(-c4ccccc4)n3c2)cc1OC	-23%	?	?	-25	.	-62%
Cc1cccc(Nc2nc(N)nc(CN3CCN(c4ccc(F)cc4)CC3)n2)c1	?	18µM*	16µM*	?	-5%	-39%
CC(C)COc1ccc(-c2nn(-c3ccccc3)cc2/C=C2/SC(=S)N(CC(=O)O)C2=O)cc1	0%	?	9.2µM*	-8	-12%	8%
COC(=O)[C@]1(Cc2ccccc2)N[C@H](c2ccc(-c3ccc(OC)cc3)cc2)[C@@H]2C(=O)N(C)C(=O)[C@@H]21	7%	-4%	1%	9	?	15%
CCOC(=O)C1=CCN(S(=O)(=O)c2ccc(F)cc2)C1c1cccc(C)c1 (stereo not drawn)	?	?	?	40	.	-49%
N#Cc1nc(N2CCCCC2)nc(N2CCCCC2)n1	0%	?	13µM*	.	.	4%
CC(C)C[C@H]1CNC(=S)N1CC1CCN(CCC23CC4CC(CC(C4)C2)C3)CC1	?	?	16µM*	-50*	0%	-6%
C=CCOc1c(Br)cc(CNc2ccc3[nH]c(=O)[nH]c3c2)cc1OCC	-14%	?	?	.	-1%	-28%
CCCCNC(=O)c1nc(C2CCN(S(=O)(=O)c3cccc(C(F)(F)F)c3)CC2)oc1-c1ccccc1	?	9.2µM*	8.2µM*	13	.	-65%
O=C(N/N=C/C=C\c1ccccc1[N+](=O)[O-])c1cc(-c2ccc3ccccc3c2)n[nH]1	13µM*	?	18µM*	-1	-2%	8.9µM*
CCCCNC(=O)C1C(c2ccc(C(F)(F)F)cc2)=Nc2ccccc2N1C(=O)c1ccc2nc(C)[nH]c2c1 (stereo not drawn)	.	?	?	-27	.	.
CSc1ccc(CCNC(=O)C(C)n2nc(C)c3sc4ccccc4c3c2=O)cc1 (stereo not drawn)	.	?	?	.	.	1%
CC1(c2ccccc2Cl)NC(=O)N(CC(=O)Nc2ccc(N3CCCCC3)cc2)C1=O (stereo not drawn)	2%	?	21µM*	-11	3%	-3%
Cc1ccc(CNC(=O)CN2CCN(Cc3ccc(F)cc3)C2=O)cc1	-24%	-5%	-24%	.	.	-1%
CC(C)(C)c1cnnn1-c1ccc(C(=O)CCl)cc1	6%	1.3µM*	1.8µM*	-106*	4%	-16%
Cc1ccnc(NC(=S)NC(=O)/C=C/c2ccco2)c1	-10%	10µM*	9.2µM*	44	-5%	-3%
Cc1cccc(N2CCN(S(=O)(=O)c3ccc(F)c(C(=O)Nc4ccc(C(C)C)cc4)c3)CC2)c1C	-1%	?	?	.	.	1%
CCC(Sc1ncc(S(=O)(=O)c2ccc(Cl)cc2)c(=O)[nH]1)C(=O)Nc1ccc(OC)cc1 (stereo not drawn)	2%	.	.	.	.	6%
Cc1ccc(-c2cc(C(=O)N/N=C/c3c[nH]c4ccccc34)[nH]n2)cc1	?	2.3µM*	2.6µM*	0	-23%	-59%
O=C(O)CN1C(=O)/C(=C\c2cn(-c3ccccc3)nc2-c2ccccc2)SC1=S	-11%	-27%	-18%	11	31%	-16%
SMILES	TGFb SMAD3 inh	TDP1 cell CPT	TDP1 cell noCPT	IL1B secr inh	ASM inhibitor	HepG2 viability
O=C(CSCc1nc2ccccc2[nH]1)Nc1ccc2ccccc2c1	-7%	-5%	-18%	0	-2%	-21%
COc1ccc(-c2noc(-c3ccc(NCc4cccnc4)c([N+](=O)[O-])c3)n2)cc1OC	?	-18%	-15%	.	.	-7%
Cc1ccc2[nH]c(CCN(C)C)c(CN3CCOCC3)c2c1	2%	21µM*	?	-24	5%	-2%
C=CCN(CC=C)S(=O)(=O)c1ccc(NC(=S)NC(=O)Cc2ccc(OC)cc2)cc1	-3%	?	21µM*	8	-3%	-7%
CCc1ccc(-c2cn3c(n2)sc2cc(C(=O)NCCCc4ccccc4)ccc23)cc1	-16%	-22%	-2%	.	.	0%
N#CCCN1CCC(NC(=O)OCc2ccccc2)CCC1=O (stereo not drawn)	-1%	-1%	-2%	40	-7%	-11%
Cc1cccc(CN2CCN([C@@H]3CS(=O)(=O)N[C@H]3COCc3ccccc3)CC2)c1	-8%	?	?	-17	.	-33%
CN(Cc1ccccc1)C(=O)COC(=O)c1cc2ccccc2oc1=O	0%	-14%	4%	7	7%	-6%
CCOC(=O)C1CCCN(C(=O)c2ccc(Cn3c(=S)[nH]c4cc(C(=O)OC)ccc4c3=O)cc2)C1 (stereo not drawn)	10%	?	26µM*	-2	13%	-19%
CCS(=O)(=O)c1ncc(Cl)c(C(=O)N2CCN(c3ccc(OC)cc3)CC2)n1	.	?	4.1µM*	.	.	11µM*
Cc1cc(Cl)ccc1OCC(=O)N[C@@H](Cc1ccccc1)c1nc2ccccc2[nH]1	?	21µM*	16µM*	16	-4%	-63%
CCN(CC)S(=O)(=O)c1ccc(N2CC(C(=O)N3CCOCC3)CC2=O)cc1 (stereo not drawn)	2%	-18%	3%	-8	7%	4%
COc1ccc(-c2noc(-c3ccc(NCc4ccco4)c([N+](=O)[O-])c3)n2)cc1OC	10%	13µM*	9.2µM*	.	.	1%
Cc1cccc(N2CCN(C(=O)C3CCN(S(=O)(=O)c4c(C)noc4/C=C/c4ccccc4F)CC3)CC2C)c1 (stereo not drawn)	?	10µM*	6.5µM*	.	.	-17%
CCc1ccccc1NC(=O)CN(C)C(=O)COC(=O)c1ccco1	-1%	-6%	25%	0	1%	3%
COc1ccccc1-c1nc(SCC(=O)c2ccc(Cl)cc2)n[nH]1	-1%	-14%	-19%	.	.	-50%
